# Laboratory results as given in PubChem BioAssay (EPA / NIEHS).
# Active and inactive are the calls of the source. The calls were made as follows: active = hit-call score of the fitted dose curve at least 0.9, where 1 is the maximum; inactive = score below 0.9.
# Columns and labels:
# [1] = ATG_ISRE_CIS: Attagene CIS-FACTORIAL HepG2 Assay for human Interferon Regulatory Factor 1 (IRF1) binding to an Interferon-Stimulated Response Element (ISRE) (AID 2282948); conditions: HepG2 ISRE cis-reporter (Attagene), mRNA transcription readout; actives raise or lower the signal
# How it was run: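 Endogenous transcription factor activity read as reporter transcript abundance via RT-PCR and capillary electrophoresis. HepG2 cells transiently transfected, 24 h chemical exposure. Gain or loss fitted against DMSO baseline.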
# [2] = ATG_M_32_CIS: Attagene CIS-FACTORIAL HepG2 Assay for M32 Transcription Factor (Internal Marker) (AID 2282949); conditions: HepG2 Attagene cis-factorial M32 reporter, mRNA; actives raise or lower the signal;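 also: background control marker of the multiplexed CIS panel rather than a real target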
# How it was run: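 Using DMSO as baseline, bidirectional curve fits were applied to reporter mRNA signals. These came from transiently transfected HepG2 cells exposed for 24 h, with RNA analysed by RT-PCR, FAM primer extension, HpaI digestion and CE.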
# [3] = ATG_M_06_CIS: Attagene CIS-FACTORIAL HepG2 Assay for M06 Transcription Factor (Internal Marker) (AID 2282950); conditions: HepG2 Attagene CIS-FACTORIAL M06 internal marker reporter; actives raise or lower the signal
# How it was run: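 Steps: transfect HepG2 with multiplexed cis-element reporter constructs; dose chemical 24 h; extract RNA with DNase treatment; reverse-transcribe, PCR-amplify, 6-FAM label, HpaI digest; separate fragments by capillary electrophoresis. Activity fitted both directions versus DMSO.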
# [4] = biological target: Hypoxia-inducible factor 1-alpha (Homo sapiens) (UniProt Q16665); assay: ATG_HIF1a_CIS: Attagene CIS-FACTORIAL HepG2 Assay for human Hypoxia Inducible Factor 1 (HIF1A) (AID 2282951); conditions: HepG2 Attagene cis-factorial HIF1a reporter transcription; actives raise or lower the signal
# Hypoxia-inducible factor 1-alpha (Homo sapiens), sequence (Q16665 whole entry, looked up): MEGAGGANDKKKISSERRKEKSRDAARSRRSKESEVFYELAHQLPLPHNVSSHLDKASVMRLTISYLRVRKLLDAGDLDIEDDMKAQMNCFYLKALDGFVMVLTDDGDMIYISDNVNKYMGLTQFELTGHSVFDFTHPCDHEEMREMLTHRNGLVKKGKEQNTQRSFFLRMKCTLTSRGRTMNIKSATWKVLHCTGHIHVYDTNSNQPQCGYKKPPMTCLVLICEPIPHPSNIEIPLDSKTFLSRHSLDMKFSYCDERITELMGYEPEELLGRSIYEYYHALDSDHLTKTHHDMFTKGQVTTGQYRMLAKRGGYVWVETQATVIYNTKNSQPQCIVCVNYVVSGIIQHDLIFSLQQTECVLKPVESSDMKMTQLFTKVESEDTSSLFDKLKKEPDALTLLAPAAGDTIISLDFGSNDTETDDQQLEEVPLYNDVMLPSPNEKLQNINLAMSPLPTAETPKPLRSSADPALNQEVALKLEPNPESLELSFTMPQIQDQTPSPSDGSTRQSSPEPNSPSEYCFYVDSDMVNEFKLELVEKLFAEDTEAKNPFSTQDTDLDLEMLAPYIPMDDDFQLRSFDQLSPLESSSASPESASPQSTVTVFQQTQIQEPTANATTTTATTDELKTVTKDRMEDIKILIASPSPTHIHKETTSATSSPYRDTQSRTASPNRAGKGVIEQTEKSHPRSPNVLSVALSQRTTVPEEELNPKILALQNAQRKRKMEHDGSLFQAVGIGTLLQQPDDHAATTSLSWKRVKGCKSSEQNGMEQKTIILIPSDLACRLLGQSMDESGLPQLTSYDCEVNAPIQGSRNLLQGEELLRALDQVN
# How it was run: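 Dosed 24 h, transfected HepG2 cells yielded total RNA whose reporter transcripts were RT-PCR-amplified and sized by capillary electrophoresis using fluorescent labelling; DMSO defined baseline, with gain and loss of signal both fitted.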
# [5] = biological target: Hepatocyte nuclear factor 6 (Homo sapiens) (UniProt Q9UBC0); assay: ATG_HNF6_CIS: Attagene CIS-FACTORIAL HepG2 Assay for human Hepatocyte Nuclear Factor 6 (HNF6) (AID 2282952); conditions: HepG2 Attagene cis-factorial HNF6 reporter transcription; actives raise or lower the signal
# Hepatocyte nuclear factor 6 (Homo sapiens), sequence (Q9UBC0 whole entry, looked up): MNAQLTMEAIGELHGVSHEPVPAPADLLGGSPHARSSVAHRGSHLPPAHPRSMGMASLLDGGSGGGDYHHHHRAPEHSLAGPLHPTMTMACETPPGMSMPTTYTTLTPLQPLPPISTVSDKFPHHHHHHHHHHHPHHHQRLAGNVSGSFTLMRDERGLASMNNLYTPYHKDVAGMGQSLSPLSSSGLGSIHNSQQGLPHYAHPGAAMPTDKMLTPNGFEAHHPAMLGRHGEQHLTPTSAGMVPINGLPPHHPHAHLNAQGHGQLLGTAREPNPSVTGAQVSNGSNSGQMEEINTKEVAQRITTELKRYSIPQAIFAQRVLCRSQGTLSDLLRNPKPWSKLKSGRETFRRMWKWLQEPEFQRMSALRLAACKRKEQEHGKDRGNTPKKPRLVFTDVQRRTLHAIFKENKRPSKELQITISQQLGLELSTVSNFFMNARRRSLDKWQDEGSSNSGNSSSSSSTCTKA
# How it was run: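 Activity values derive from bidirectional fitting against DMSO of reporter mRNA levels, measured by capillary electrophoresis of labelled RT-PCR products from HepG2 cells exposed 24 h.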
# [6] = biological target: Heat shock factor protein 1 (Homo sapiens) (UniProt Q00613); assay: ATG_HSE_CIS: Attagene CIS-FACTORIAL HepG2 Assay for human Heat Shock Transcription Factor 1 (HSE) (AID 2282953); conditions: HepG2 HSE cis-reporter, Attagene RNA transcription; actives raise or lower the signal
# Heat shock factor protein 1 (Homo sapiens), sequence (Q00613 whole entry, looked up, the tested form may be a part): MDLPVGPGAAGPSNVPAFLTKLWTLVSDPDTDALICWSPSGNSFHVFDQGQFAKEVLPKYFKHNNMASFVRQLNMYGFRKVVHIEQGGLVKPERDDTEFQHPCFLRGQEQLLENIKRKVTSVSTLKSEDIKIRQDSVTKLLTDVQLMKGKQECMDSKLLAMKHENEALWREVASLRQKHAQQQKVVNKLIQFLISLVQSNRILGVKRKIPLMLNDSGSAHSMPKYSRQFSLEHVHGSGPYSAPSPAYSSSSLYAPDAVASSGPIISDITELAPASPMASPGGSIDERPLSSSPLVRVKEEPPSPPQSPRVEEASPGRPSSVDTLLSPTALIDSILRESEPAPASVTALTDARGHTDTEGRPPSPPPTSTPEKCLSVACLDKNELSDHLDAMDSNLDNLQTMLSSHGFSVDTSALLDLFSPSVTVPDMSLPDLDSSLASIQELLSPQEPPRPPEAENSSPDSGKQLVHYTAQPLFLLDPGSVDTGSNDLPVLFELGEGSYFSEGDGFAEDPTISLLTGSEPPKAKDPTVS
# How it was run: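 Cells were transfected with cis-element-driven reporter constructs, dosed for 24 h, then total RNA was reverse-transcribed and reporter cDNA amplified, FAM-labelled and digested with HpaI. Fragments were resolved by capillary electrophoresis; gain or loss was fitted against DMSO.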
# [7] = ATG_MRE_CIS: Attagene CIS-FACTORIAL HepG2 Assay for human Metal Responsive Element (MRE) (AID 2282954); conditions: HepG2 MRE cis-reporter transcription, Attagene multiplex; actives raise or lower the signal
# How it was run: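 RT-PCR/capillary electrophoresis readout of reporter mRNA, 24 h post-dosing, in HepG2 cells transfected with multiplexed cis-regulated reporter constructs. Gain or loss of signal fitted bidirectionally against DMSO baseline.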
# [8] = ATG_PBREM_CIS: Attagene CIS-FACTORIAL HepG2 Assay for human Phenobarbital-responsive Enhancer Module (PBREM) (AID 2282955); conditions: HepG2 PBREM cis-reporter, Attagene multiplexed transcription; actives raise or lower the signal
# How it was run: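 Transfected liver-derived HepG2 cells exposed 24 h; PBREM reporter transcript quantified via RT-PCR and capillary electrophoresis, with activity in either direction referenced to DMSO.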
# [9] = biological target: Paired box protein Pax-6 (Homo sapiens) (UniProt P26367); assay: ATG_Pax6_CIS: Attagene CIS-FACTORIAL HepG2 Assay for human Paired Box 6 (PAX6) (AID 2282956); conditions: HepG2 CIS-FACTORIAL PAX6 reporter transcription, RNA readout; actives raise or lower the signal
# Paired box protein Pax-6 (Homo sapiens), sequence (P26367 whole entry, looked up): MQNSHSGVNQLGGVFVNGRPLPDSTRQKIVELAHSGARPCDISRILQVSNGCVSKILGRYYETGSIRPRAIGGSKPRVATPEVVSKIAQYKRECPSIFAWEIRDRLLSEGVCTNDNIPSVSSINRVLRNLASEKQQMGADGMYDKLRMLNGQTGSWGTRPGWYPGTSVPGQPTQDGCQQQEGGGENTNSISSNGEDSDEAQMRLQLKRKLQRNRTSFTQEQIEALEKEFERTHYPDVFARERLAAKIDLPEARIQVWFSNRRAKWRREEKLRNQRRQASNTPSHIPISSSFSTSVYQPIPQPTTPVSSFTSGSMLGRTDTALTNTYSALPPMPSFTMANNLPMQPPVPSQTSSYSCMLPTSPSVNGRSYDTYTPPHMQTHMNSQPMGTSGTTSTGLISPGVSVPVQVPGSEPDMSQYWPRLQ
# How it was run: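 Read-out is reporter transcript level, measured by RT-PCR with fluorescent primer extension and capillary electrophoresis after 24 h dosing of transfected HepG2 cells. Activity in either direction fitted relative to DMSO control.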
# [10] = ATG_PXRE_CIS: Attagene CIS-FACTORIAL HepG2 Assay for human Pregnane X Receptor Element (PXRE) (AID 2282957); conditions: HepG2 Attagene CIS-FACTORIAL PXRE reporter, mRNA; actives raise or lower the signal
# How it was run: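 Fluorescent capillary electrophoresis of amplified reporter cDNA gave the signal, collected 24 h after dosing HepG2 cells that held transfected cis-element reporter constructs.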
# [11] = ATG_PPRE_CIS: Attagene CIS-FACTORIAL HepG2 Assay for human Peroxisome Proliferator-activated Response Element (PPRE) (AID 2282958); conditions: HepG2 PPRE cis-element reporter, Attagene transcription factor profiling; actives raise or lower the signal
# How it was run: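 Measured endpoint: PPRE-controlled reporter mRNA, detected by RT-PCR and capillary electrophoresis fluorescence, from transiently transfected HepG2 cells 24 h after dosing. Curves fitted in both directions using DMSO baseline.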
# [12] = ATG_RORE_CIS: Attagene CIS-FACTORIAL HepG2 Assay for human RAR-related Orphan Receptor Element (RORE) (AID 2282959); conditions: HepG2 Attagene cis-factorial RORE reporter, mRNA; actives raise or lower the signal
# How it was run: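 Transiently transfected HepG2 reporter cells were treated 24 h. Reporter transcripts were detected by RT-PCR and capillary electrophoresis, with bidirectional fitting against DMSO.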
# [13] = biological target: Transcription factor Sp1 (Homo sapiens) (UniProt P08047); assay: ATG_Sp1_CIS: Attagene CIS-FACTORIAL HepG2 Assay for human Specificity Protein 1 (Sp1) (AID 2282961); conditions: HepG2 Sp1 cis-reporter transcription, actives raise or lower the signal
# Transcription factor Sp1 (Homo sapiens), sequence (P08047 whole entry, looked up, the tested form may be a part): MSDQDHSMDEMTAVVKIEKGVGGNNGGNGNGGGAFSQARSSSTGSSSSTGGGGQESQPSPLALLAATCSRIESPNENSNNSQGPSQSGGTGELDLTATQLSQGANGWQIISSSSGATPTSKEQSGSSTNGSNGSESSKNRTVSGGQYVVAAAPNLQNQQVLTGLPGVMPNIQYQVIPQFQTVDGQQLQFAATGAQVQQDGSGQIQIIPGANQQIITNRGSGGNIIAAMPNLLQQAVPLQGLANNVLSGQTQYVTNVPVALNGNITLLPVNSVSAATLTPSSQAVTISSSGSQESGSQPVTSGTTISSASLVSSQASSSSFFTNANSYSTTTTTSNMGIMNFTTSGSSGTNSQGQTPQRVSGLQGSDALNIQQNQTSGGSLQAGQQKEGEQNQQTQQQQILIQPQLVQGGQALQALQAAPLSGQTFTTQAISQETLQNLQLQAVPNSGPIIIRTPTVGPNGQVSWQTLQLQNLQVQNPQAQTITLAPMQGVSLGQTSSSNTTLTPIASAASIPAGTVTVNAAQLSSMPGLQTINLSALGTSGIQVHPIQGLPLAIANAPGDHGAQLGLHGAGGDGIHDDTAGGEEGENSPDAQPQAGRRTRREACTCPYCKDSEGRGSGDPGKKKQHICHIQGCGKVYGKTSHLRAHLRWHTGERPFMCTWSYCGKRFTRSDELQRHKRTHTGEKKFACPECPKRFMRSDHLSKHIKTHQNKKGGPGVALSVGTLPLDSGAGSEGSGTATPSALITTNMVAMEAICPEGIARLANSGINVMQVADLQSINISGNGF
# How it was run: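 Endpoint reflects endogenous Sp1 transcriptional activity, not an exogenous fusion protein: HepG2 cells with transfected cis-regulated reporters, 24 h dosing, RT-PCR/capillary electrophoresis mRNA read-out, DMSO-normalised bidirectional fit.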
# [14] = ATG_SREBP_CIS: Attagene CIS-FACTORIAL HepG2 Assay for human Sterol Regulatory Element Binding (SREBP) (AID 2282962); conditions: HepG2 Attagene cis-factorial SREBP reporter, mRNA; actives raise or lower the signal
# How it was run: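 Endogenous SREBP activity read as cis-element-driven reporter transcript in transiently transfected HepG2, 24 h post-dosing; quantified via RT-PCR plus capillary electrophoresis of fluorescent fragments. Gain or loss of signal fitted relative to DMSO baseline.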
# [15] = biological target: Signal transducer and activator of transcription 3 (Homo sapiens) (UniProt P40763); assay: ATG_STAT3_CIS: Attagene CIS-FACTORIAL HepG2 Assay for human Signal Transducer and Activator of Transcription 3 (STAT3) (AID 2282963); conditions: HepG2, Attagene cis-factorial STAT3 reporter transcription; actives raise or lower the signal
# Signal transducer and activator of transcription 3 (Homo sapiens), sequence (P40763 whole entry, looked up, the tested form may be a part): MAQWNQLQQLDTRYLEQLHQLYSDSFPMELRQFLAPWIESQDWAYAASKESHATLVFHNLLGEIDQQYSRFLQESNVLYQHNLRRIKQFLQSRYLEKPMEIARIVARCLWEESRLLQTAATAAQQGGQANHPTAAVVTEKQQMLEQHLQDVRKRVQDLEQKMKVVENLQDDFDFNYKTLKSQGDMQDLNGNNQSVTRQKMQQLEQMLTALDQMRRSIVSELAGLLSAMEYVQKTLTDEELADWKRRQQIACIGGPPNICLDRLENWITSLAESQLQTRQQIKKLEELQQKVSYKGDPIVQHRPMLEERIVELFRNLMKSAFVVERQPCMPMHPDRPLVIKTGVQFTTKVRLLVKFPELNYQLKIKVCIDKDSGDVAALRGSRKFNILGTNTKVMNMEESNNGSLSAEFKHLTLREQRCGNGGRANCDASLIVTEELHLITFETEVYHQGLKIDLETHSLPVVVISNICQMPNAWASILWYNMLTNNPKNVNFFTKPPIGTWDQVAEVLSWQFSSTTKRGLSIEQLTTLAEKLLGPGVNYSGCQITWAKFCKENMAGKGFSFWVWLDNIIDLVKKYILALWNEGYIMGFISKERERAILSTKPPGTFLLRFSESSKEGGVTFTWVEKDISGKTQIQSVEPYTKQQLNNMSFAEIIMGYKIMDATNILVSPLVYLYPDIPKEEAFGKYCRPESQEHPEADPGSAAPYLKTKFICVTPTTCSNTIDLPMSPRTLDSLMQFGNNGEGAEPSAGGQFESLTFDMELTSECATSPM
# How it was run: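 Readout: fluorescent reporter mRNA fragments resolved by capillary electrophoresis. Setup: HepG2 transfected with MRTUs reporting endogenous transcription-factor activity, dosed 24 h. Gain or loss of signal fitted bidirectionally against DMSO control.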
# [16] = ATG_TA_CIS: Attagene CIS-FACTORIAL HepG2 Assay for human TA Basal Promoter (AID 2282964); conditions: HepG2 Attagene CIS-factorial TA basal promoter reporter; actives raise or lower the signal
# How it was run: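 Steps: transfect HepG2 with MRTUs; dose 24 h; isolate RNA, DNase-treat, reverse-transcribe; PCR and FAM-label reporter cDNA; digest with HpaI 2h at 37 C; run capillary electrophoresis. Activity fitted both directions against DMSO.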
# [17] = ATG_TCF_b_cat_CIS: Attagene CIS-FACTORIAL HepG2 Assay for human T-Cell-Factor with beta-catenin (TCF/b-cat) (AID 2282965); conditions: HepG2 TCF/beta-catenin cis-reporter transcription, actives raise or lower the signal
# How it was run: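 HepG2, transient MRTU transfection, cis-element-driven reporters (endogenous TFs). 24 h compound exposure. Readout: reporter mRNA by RT-PCR + 6-FAM primer extension, HpaI digest, capillary electrophoresis. Gain/loss fit vs DMSO baseline.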
# [18] = ATG_Sox_CIS: Attagene CIS-FACTORIAL HepG2 Assay for human SRY-box transcription factor (SOX) (AID 2282960); conditions: HepG2 Attagene cis-factorial SOX reporter, mRNA; actives raise or lower the signal
# How it was run: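 Gain- or loss-of-signal endpoint, fitted bidirectionally with DMSO as negative control. Based on reporter mRNA from transfected HepG2 cells harvested 24 h post-treatment and quantified via RT-PCR and capillary electrophoresis.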
compound,measurement,setting,value
O=C1CCCC(=O)O1,outcome,[1],inactive
same,outcome,[2],inactive
same,outcome,[3],inactive
same,outcome,[4],inactive
same,outcome,[5],inactive
same,outcome,[6],inactive
same,outcome,[7],inactive
same,outcome,[8],inactive
same,outcome,[9],inactive
same,outcome,[10],inactive
same,outcome,[11],inactive
same,outcome,[12],inactive
same,outcome,[13],inactive
same,outcome,[14],inactive
same,outcome,[15],inactive
same,outcome,[16],inactive
same,outcome,[17],inactive
CC(C)(C)c1ccc(N)cc1,outcome,[1],inactive
same,outcome,[2],inactive
same,outcome,[3],inactive
same,outcome,[4],inactive
same,outcome,[5],inactive
same,outcome,[7],inactive
same,outcome,[8],inactive
same,outcome,[9],inactive
same,AC50,[10],24.2 µM (active)
same,outcome,[11],inactive
same,outcome,[12],inactive
same,outcome,[18],inactive
same,outcome,[14],inactive
same,outcome,[15],inactive
same,outcome,[16],inactive
same,outcome,[17],inactive
Cc1ccc(C(C)(C)C)cc1,outcome,[1],inactive
same,outcome,[2],inactive
same,outcome,[3],inactive
same,outcome,[4],inactive
same,outcome,[6],inactive
same,outcome,[7],inactive
same,outcome,[8],inactive
same,outcome,[9],inactive
same,outcome,[10],inactive
same,outcome,[11],inactive
same,outcome,[12],inactive
same,outcome,[18],inactive
same,outcome,[13],inactive
same,outcome,[14],inactive
same,outcome,[15],inactive
same,outcome,[16],inactive
same,outcome,[17],inactive
CN(C)c1ccc(N=Nc2ccccc2C(=O)O)cc1,AC50,[1],58.1 µM (active)
same,outcome,[2],inactive
same,outcome,[3],inactive
same,AC50,[4],17.9 µM (active)
same,outcome,[5],inactive
same,AC50,[7],43.9 µM (active)
same,outcome,[8],inactive
same,AC50,[9],35.1 µM (active)
same,AC50,[10],26.3 µM (active)
same,AC50,[11],17.8 µM (active)
same,outcome,[12],inactive
same,AC50,[18],24.9 µM (active)
same,outcome,[14],inactive
same,outcome,[15],inactive
same,outcome,[16],inactive
same,AC50,[17],31.4 µM (active)
O=CN1CCCCC1,outcome,[1],inactive
same,outcome,[2],inactive
same,outcome,[3],inactive
same,outcome,[5],inactive
same,outcome,[6],inactive
same,outcome,[7],inactive
same,outcome,[8],inactive
same,outcome,[9],inactive
same,outcome,[10],inactive
same,outcome,[11],inactive
same,outcome,[12],inactive
same,outcome,[18],inactive
same,outcome,[14],inactive
same,outcome,[15],inactive
same,outcome,[16],inactive
same,outcome,[17],inactive
CNC(=S)NN,outcome,[1],inactive
same,outcome,[2],inactive
same,outcome,[3],inactive
same,outcome,[4],inactive
same,outcome,[5],inactive
same,outcome,[6],inactive
same,outcome,[7],inactive
same,outcome,[9],inactive
same,outcome,[11],inactive
same,outcome,[12],inactive
same,outcome,[18],inactive
same,outcome,[13],inactive
same,outcome,[14],inactive
same,outcome,[15],inactive
same,outcome,[16],inactive
same,outcome,[17],inactive
